# Active and inactive are the calls of the source. The calls were made as follows: active = hit-call score of the fitted dose curve at least 0.9, where 1 is the maximum; inactive = score below 0.9.
# Columns and labels:
# Conditions in all cases: mRNA level, 48 h; actives raise or lower the signal
# [1] = read-out: Fatty acid synthase (Homo sapiens) (UniProt P49327); test: LTEA_HepaRG_FASN: Life Technologies and Expression Analysis (LTEA) Assay for Fatty Acid Synthase (FASN) using HepaRG (AID 2283448)
# Outline: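 Differentiated HepaRG cells in serum-free induction medium exposed 48 h in duplicate to eight half-log concentrations, top 100 uM, 0.5% DMSO. FASN mRNA by qRT-PCR normalised to ACTB, GAPDH, POLR2A; bidirectional fit versus DMSO.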
# [2] = read-out: Cyclin D2 (CCND2), CCND2 (gene 894); test: LTEA_HepaRG_CCND2: Life Technologies and Expression Analysis (LTEA) Assay for Cyclin D2 (CCND2) using HepaRG (AID 2283449);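 also: CCND2 transcript measured by TaqMan qRT-PCR and normalised to three housekeeping genes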
# Outline: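 Chemicals in 0.5% DMSO, eight half-log concentrations from 100 uM top, were applied in duplicate for 48 h to human HepaRG cells in serum-free induction medium. CCND2 mRNA by TaqMan qRT-PCR, normalised to ACTB/GAPDH/POLR2A; bidirectional fit versus DMSO.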
# [3] = read-out: Cyclin Dependent Kinase Inhibitor 1A (CDKN1A), CDKN1A (gene 1026); test: LTEA_HepaRG_CDKN1A: Life Technologies and Expression Analysis (LTEA) Assay for Cyclin Dependent Kinase Inhibitor 1A (CDKN1A) using HepaRG (AID 2283450)
# Outline: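 Gain or loss of CDKN1A transcript is scored by bidirectional fitting against 0.5% DMSO vehicle. Human HepaRG cultures receive chemicals for 48 h across an 8-point series peaking at 100 uM; expression comes from qRT-PCR.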
# [4] = read-out: Cyclin D1 (CCND1), CCND1 (gene 595); test: LTEA_HepaRG_CCND1: Life Technologies and Expression Analysis (LTEA) Assay for Cyclin D1 (CCND1) using HepaRG (AID 2283451)
# Outline: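 Expression change is measured by qRT-PCR in HepaRG cells after 48 h treatment across eight concentrations topping at 100 uM, with duplicate wells and DMSO (0.5%) serving as baseline for bidirectional fitting.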
# [5] = read-out: catalase (CAT), CAT (gene 847); test: LTEA_HepaRG_CAT: Life Technologies and Expression Analysis (LTEA) Assay for catalase (CAT) using HepaRG (AID 2283452)
# Outline: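 HepaRG cells in serum-free induction medium, 0.5% DMSO vehicle, exposed 48 h in duplicate over 8 half-log concentrations from 100 uM. CAT mRNA measured by qRT-PCR, normalized to ACTB, GAPDH, POLR2A; bidirectional fit versus DMSO.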
# [6] = read-out: flavin-containing dimethylaniline monooxygenases 3 (FMO3), FMO3 (gene 2328); test: LTEA_HepaRG_FMO3: Life Technologies and Expression Analysis (LTEA) Assay for flavin-containing dimethylaniline monooxygenases 3 (FMO3) using HepaRG (AID 2283453)
# Outline: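 Differentiated HepaRG cells in serum-free induction medium, exposed 48 h in duplicate to 8 half-log concentrations up to 100 uM in 0.5% DMSO. FMO3 mRNA by qRT-PCR, normalized to ACTB, GAPDH, POLR2A; bidirectional fit vs DMSO.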
# [7] = read-out: Cytochrome P450 (CYP1A1), CYP1A1 (gene 1543); test: LTEA_HepaRG_CYP1A1: Life Technologies and Expression Analysis (LTEA) Assay for Cytochrome P450 (CYP1A1) using HepaRG (AID 2283454)
# Outline: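 Using HepaRG cultures with 0.5% DMSO as vehicle, eight-concentration exposures (max 100 uM) lasted 48 h. Transcript levels were measured by TaqMan qRT-PCR and normalized to ACTB, GAPDH and POLR2A.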
# [8] = read-out: CFLAR gene, CFLAR (gene 8837); test: LTEA_HepaRG_CFLAR: Life Technologies and Expression Analysis (LTEA) Assay for CFLAR gene using HepaRG (AID 2283455)
# Outline: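 Differentiated HepaRG cells in serum-free induction medium were exposed 48 h in duplicate to eight half-log concentrations up to 100 uM in 0.5% DMSO; mRNA measured by TaqMan qRT-PCR, normalized to ACTB, GAPDH, POLR2A; bidirectional fitting versus DMSO.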
# [9] = read-out: Forkhead box O1 (FOXO1), FOXO1 (gene 2308); test: LTEA_HepaRG_FOXO1: Life Technologies and Expression Analysis (LTEA) Assay for Forkhead box O1 (FOXO1) using HepaRG (AID 2283456)
# Outline: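 Differentiated HepaRG cells, in serum-free induction medium with 0.5% DMSO, exposed 48 h in duplicate to 8-point half-log series from 100 uM. FOXO1 mRNA measured by TaqMan qRT-PCR, normalized to ACTB, GAPDH, POLR2A; bidirectional fit versus DMSO.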
# [10] = read-out: growth arrest and DNA damage 45 (GADD45A), GADD45A (gene 1647); test: LTEA_HepaRG_GADD45A: Life Technologies and Expression Analysis (LTEA) Assay for growth arrest and DNA damage 45 (GADD45A) using HepaRG (AID 2283458)
# Outline: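 Differentiated HepaRG cells exposed 48 h in serum-free induction medium to 8 concentrations, top 100 uM in half-log steps, 0.5% DMSO. GADD45A mRNA quantified by qRT-PCR, normalized to ACTB, GAPDH and POLR2A; bidirectional fit versus DMSO.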
# [11] = read-out: ABC Transporter (ABCB1), ABCB1 (gene 5243); test: LTEA_HepaRG_ABCB1: Life Technologies and Expression Analysis (LTEA) Assay for ABC Transporter (ABCB1) using HepaRG (AID 2283460)
# Outline: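 HepaRG cells exposed in duplicate for 48 h in serum-free induction medium to eight half-log concentrations up to 100 uM in 0.5% DMSO. ABCB1 mRNA quantified by qRT-PCR, normalised to ACTB, GAPDH and POLR2A; fitted bidirectionally versus DMSO.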
# [12] = read-out: growth arrest and DNA damage 45 (GADD45B), GADD45B (gene 4616); test: LTEA_HepaRG_GADD45B: Life Technologies and Expression Analysis (LTEA) Assay for growth arrest and DNA damage 45 (GADD45B) using HepaRG (AID 2283461)
# Outline: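 Human HepaRG monolayers receive chemicals for 48 h at eight half-log concentrations, highest 100 uM, in 0.5% DMSO. Expression is measured by TaqMan qRT-PCR and normalized to ACTB, GAPDH and POLR2A.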
# [13] = read-out: ABC Transporter (ABCB11), ABCB11 (gene 8647); test: LTEA_HepaRG_ABCB11: Life Technologies and Expression Analysis (LTEA) Assay for ABC Transporter (ABCB11) using HepaRG (AID 2283463)
# Outline: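 Differentiated human HepaRG cells in serum-free induction medium, dosed in duplicate for 48 h. Eight-point half-log series from 100 uM in 0.5% DMSO; ABCB11 mRNA by qRT-PCR, normalized to ACTB, GAPDH, POLR2A, fitted bidirectionally versus DMSO.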
# [14] = read-out: ABC Transporter (ABCC2), ABCC2 (gene 1244); test: LTEA_HepaRG_ABCC2: Life Technologies and Expression Analysis (LTEA) Assay for ABC Transporter (ABCC2) using HepaRG (AID 2283464)
# Outline: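 After plating and 48 h culture, HepaRG medium is replaced with serum-free induction medium and chemicals are added (8 concentrations, max 100 uM, 0.5% DMSO) for 48 h. Total RNA then undergoes qRT-PCR for ABCC2 with housekeeping normalization.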
# [15] = read-out: Broad substrate specificity ATP-binding cassette transporter ABCG2 (Homo sapiens) (UniProt Q9UNQ0); test: LTEA_HepaRG_ABCG2: Life Technologies and Expression Analysis (LTEA) Assay for ABC Transporter (ABCG2) using HepaRG (AID 2283465)
# Outline: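 Differentiated HepaRG cells were exposed for 48 h in serum-free induction medium to 8 half-log concentrations, top 100 uM, in 0.5% DMSO. ABCG2 mRNA was measured by qRT-PCR, normalized to ACTB, GAPDH and POLR2A, with bidirectional fitting versus DMSO.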
# [16] = read-out: ATP-citrate lyase (ACLY), ACLY (gene 47); test: LTEA_HepaRG_ACLY: Life Technologies and Expression Analysis (LTEA) Assay for ATP-citrate lyase (ACLY) using HepaRG (AID 2283466)
# Outline: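 Differentiated HepaRG cells exposed 48 h in serum-free induction medium to eight half-log concentrations up to 100 uM in 0.5% DMSO, duplicates. Transcript measured by Fluidigm TaqMan qRT-PCR, normalized to ACTB, GAPDH, POLR2A; bidirectional fit versus DMSO.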
# [17] = read-out: Peroxisomal acyl-coenzyme A oxidase 1 (ACOX1) gene, ACOX1 (gene 51); test: LTEA_HepaRG_ACOX1: Life Technologies and Expression Analysis (LTEA) Assay for Peroxisomal acyl-coenzyme A oxidase 1 (ACOX1) gene using HepaRG (AID 2283467)
# Outline: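 HepaRG cells, plated 48 h then switched to serum-free induction medium, were exposed in duplicate for 48 h to 8-point half-log concentrations up to 100 uM in 0.5% DMSO. ACOX1 mRNA was measured by qRT-PCR, normalized to ACTB/GAPDH/POLR2A, and fitted bidirectionally versus DMSO.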
# [18] = read-out: Forkhead box O3 (FOXO3), FOXO3 (gene 2309); test: LTEA_HepaRG_FOXO3: Life Technologies and Expression Analysis (LTEA) Assay for Forkhead box O3 (FOXO3) using HepaRG (AID 2283459)
# Outline: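 Differentiated human HepaRG cells, 48 h post-plating, exposed in duplicate for 48 h in serum-free induction medium; 8-point half-log series from 100 uM in 0.5% DMSO. FOXO3 mRNA by TaqMan qRT-PCR, normalized to ACTB/GAPDH/POLR2A; bidirectional fit versus DMSO.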
# [19] = read-out: ABC Transporter (ABCC3), ABCC3 (gene 8714); test: LTEA_HepaRG_ABCC3: Life Technologies and Expression Analysis (LTEA) Assay for ABC Transporter (ABCC3) using HepaRG (AID 2283462)
# Outline: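 Transcriptional change of ABCC3 in HepaRG after 48 h treatment, determined by qRT-PCR normalized to endogenous controls. Concentrations spanned eight half-log steps to 100 uM in 0.5% DMSO.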
# Chain of Fatty acid synthase (Homo sapiens) (P49327 whole entry, looked up): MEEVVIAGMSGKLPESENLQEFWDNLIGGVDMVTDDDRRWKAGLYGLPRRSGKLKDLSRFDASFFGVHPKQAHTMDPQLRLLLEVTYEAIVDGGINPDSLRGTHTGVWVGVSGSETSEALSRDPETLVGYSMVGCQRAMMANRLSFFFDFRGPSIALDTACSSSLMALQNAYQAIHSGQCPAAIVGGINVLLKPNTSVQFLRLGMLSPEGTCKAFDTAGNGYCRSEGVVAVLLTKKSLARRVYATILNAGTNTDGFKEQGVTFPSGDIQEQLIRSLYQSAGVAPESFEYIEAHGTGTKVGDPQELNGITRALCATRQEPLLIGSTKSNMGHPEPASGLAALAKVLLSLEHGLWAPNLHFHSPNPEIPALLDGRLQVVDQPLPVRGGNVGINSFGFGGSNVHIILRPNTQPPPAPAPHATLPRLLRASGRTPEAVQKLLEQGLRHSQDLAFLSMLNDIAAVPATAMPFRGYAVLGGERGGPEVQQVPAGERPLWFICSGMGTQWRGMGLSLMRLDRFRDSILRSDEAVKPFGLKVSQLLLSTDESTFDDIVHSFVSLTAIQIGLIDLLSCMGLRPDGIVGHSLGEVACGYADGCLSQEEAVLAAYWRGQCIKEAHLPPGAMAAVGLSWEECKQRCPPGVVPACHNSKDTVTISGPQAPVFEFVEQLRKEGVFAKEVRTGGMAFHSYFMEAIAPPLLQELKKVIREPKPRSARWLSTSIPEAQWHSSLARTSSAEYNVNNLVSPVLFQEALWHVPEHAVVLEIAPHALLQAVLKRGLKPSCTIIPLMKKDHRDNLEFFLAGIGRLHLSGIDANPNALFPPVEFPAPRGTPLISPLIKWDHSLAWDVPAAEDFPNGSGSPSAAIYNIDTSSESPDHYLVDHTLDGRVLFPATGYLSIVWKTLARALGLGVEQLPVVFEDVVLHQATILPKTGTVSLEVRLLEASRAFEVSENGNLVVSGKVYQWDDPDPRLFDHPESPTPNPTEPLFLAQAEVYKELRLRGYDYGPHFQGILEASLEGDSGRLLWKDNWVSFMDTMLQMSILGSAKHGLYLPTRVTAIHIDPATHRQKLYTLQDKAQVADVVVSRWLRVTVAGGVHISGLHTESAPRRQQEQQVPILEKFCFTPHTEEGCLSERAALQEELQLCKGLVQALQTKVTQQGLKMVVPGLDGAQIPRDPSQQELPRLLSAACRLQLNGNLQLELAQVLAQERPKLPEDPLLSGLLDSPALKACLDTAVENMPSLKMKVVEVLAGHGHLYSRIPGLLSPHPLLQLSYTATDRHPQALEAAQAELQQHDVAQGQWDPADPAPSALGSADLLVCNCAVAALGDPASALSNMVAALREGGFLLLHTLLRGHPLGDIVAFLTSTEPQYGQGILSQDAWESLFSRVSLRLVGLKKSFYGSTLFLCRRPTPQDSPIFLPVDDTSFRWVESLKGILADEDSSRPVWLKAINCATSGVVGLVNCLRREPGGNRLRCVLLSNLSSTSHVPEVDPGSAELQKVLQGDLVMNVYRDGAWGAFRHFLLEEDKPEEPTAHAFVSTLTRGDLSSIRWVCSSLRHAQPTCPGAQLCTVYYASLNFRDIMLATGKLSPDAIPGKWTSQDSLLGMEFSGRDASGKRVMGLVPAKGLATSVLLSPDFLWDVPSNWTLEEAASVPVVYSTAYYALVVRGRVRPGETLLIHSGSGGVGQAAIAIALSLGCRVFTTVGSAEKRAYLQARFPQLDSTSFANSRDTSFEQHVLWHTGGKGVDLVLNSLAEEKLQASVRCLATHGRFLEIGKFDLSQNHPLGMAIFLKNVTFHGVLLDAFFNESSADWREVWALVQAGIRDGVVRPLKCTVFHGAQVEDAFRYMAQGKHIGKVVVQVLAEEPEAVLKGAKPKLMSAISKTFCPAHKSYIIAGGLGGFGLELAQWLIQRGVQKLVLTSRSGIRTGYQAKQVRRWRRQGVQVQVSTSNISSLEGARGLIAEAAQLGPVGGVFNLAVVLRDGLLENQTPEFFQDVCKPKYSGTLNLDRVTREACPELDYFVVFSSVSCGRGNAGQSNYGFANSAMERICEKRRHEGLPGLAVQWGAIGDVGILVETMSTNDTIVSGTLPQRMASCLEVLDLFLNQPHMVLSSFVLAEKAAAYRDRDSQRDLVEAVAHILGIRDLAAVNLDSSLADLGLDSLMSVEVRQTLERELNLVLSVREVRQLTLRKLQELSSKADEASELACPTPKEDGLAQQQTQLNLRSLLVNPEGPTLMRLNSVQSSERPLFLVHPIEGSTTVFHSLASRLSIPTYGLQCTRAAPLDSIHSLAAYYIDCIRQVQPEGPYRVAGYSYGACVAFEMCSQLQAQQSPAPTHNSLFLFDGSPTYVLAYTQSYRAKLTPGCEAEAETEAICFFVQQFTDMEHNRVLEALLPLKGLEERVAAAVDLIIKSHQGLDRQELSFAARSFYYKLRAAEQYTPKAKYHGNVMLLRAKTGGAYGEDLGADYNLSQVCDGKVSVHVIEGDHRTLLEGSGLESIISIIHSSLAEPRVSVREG
# Chain of Broad substrate specificity ATP-binding cassette transporter ABCG2 (Homo sapiens) (Q9UNQ0 whole entry, looked up): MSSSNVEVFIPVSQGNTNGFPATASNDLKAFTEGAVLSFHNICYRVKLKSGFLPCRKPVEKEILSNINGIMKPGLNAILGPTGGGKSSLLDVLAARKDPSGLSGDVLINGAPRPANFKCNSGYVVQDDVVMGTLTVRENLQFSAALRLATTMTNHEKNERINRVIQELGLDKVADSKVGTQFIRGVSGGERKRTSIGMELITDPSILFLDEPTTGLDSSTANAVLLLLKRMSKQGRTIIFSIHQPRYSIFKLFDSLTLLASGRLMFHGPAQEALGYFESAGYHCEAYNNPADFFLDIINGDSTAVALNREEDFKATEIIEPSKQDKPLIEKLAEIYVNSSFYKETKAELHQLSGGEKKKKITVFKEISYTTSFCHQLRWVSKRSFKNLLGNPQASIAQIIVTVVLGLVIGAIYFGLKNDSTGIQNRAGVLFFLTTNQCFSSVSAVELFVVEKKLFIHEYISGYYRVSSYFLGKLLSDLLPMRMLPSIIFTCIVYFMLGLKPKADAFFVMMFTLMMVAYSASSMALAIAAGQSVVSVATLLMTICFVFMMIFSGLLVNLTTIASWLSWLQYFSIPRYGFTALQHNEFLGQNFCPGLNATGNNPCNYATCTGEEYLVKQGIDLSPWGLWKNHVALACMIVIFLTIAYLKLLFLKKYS
structure (smiles),measurement,setting,value
CCOC(N)=O,outcome,[1],inactive
same,outcome,[2],inactive
same,outcome,[3],inactive
same,outcome,[4],inactive
same,outcome,[5],inactive
same,outcome,[6],inactive
same,AC50,[7],50 µM (active)
same,outcome,[8],inactive
same,outcome,[9],inactive
same,outcome,[10],inactive
same,outcome,[11],inactive
same,outcome,[12],inactive
same,outcome,[13],inactive
same,outcome,[14],inactive
same,outcome,[15],inactive
same,outcome,[16],inactive
same,outcome,[17],inactive
Cc1ccc(S(=O)(=O)NC(=O)NN2CCCCCC2)cc1,outcome,[1],inactive
same,outcome,[2],inactive
same,outcome,[3],inactive
same,outcome,[4],inactive
same,outcome,[5],inactive
same,outcome,[6],inactive
same,outcome,[8],inactive
same,outcome,[9],inactive
same,outcome,[10],inactive
same,outcome,[18],inactive
same,AC50,[11],20.1 µM (active)
same,outcome,[12],inactive
same,outcome,[19],inactive
same,outcome,[13],inactive
same,outcome,[14],inactive
same,outcome,[15],inactive
same,outcome,[16],inactive
same,outcome,[17],inactive
CCCCCCCC1CCC(=O)O1 (stereo unspecified),outcome,[1],inactive
same,outcome,[2],inactive
same,outcome,[3],inactive
same,outcome,[4],inactive
same,outcome,[5],inactive
same,outcome,[6],inactive
same,outcome,[8],inactive
same,outcome,[9],inactive
same,outcome,[10],inactive
same,outcome,[12],inactive
same,outcome,[14],inactive
same,outcome,[15],inactive
same,outcome,[16],inactive
same,outcome,[17],inactive
NC(=O)N1c2ccccc2C=Cc2ccccc21,outcome,[1],inactive
same,outcome,[3],inactive
same,outcome,[4],inactive
same,outcome,[5],inactive
same,outcome,[6],inactive
same,outcome,[7],inactive
same,outcome,[8],inactive
same,outcome,[9],inactive
same,outcome,[10],inactive
same,outcome,[11],inactive
same,outcome,[12],inactive
same,outcome,[13],inactive
same,AC50,[14],37.8 µM (active)
same,outcome,[15],inactive
same,outcome,[16],inactive
same,outcome,[17],inactive
NNC(=O)c1ccncc1,outcome,[1],inactive
same,outcome,[2],inactive
same,outcome,[3],inactive
same,outcome,[4],inactive
same,outcome,[5],inactive
same,outcome,[6],inactive
same,AC50,[7],22 µM (active)
same,outcome,[8],inactive
same,outcome,[9],inactive
same,outcome,[10],inactive
same,outcome,[11],inactive
same,outcome,[12],inactive
same,outcome,[13],inactive
same,outcome,[14],inactive
same,outcome,[15],inactive
same,outcome,[16],inactive
same,outcome,[17],inactive
OC[C@H]1O[C@@H]2O[C@H]3[C@H](O)[C@@H](O)[C@@H](O[C@H]4[C@H](O)[C@@H](O)[C@@H](O[C@H]5[C@H](O)[C@@H](O)[C@@H](O[C@H]6[C@H](O)[C@@H](O)[C@@H](O[C@H]7[C@H](O)[C@@H](O)[C@@H](O[C@H]1[C@H](O)[C@H]2O)O[C@@H]7CO)O[C@@H]6CO)O[C@@H]5CO)O[C@@H]4CO)O[C@@H]3CO,outcome,[1],inactive
same,outcome,[2],inactive
same,outcome,[3],inactive
same,outcome,[4],inactive
same,outcome,[5],inactive
same,outcome,[6],inactive
same,AC50,[7],26.2 µM (active)
same,outcome,[8],inactive
same,outcome,[9],inactive
same,outcome,[10],inactive
same,outcome,[11],inactive
same,outcome,[12],inactive
same,outcome,[13],inactive
same,outcome,[14],inactive
same,outcome,[15],inactive
same,outcome,[16],inactive
same,outcome,[17],inactive
CC(C)CCCCCCOC(=O)C1CCCCC1C(=O)OCCCCCCC(C)C (stereo unspecified),outcome,[1],inactive
same,outcome,[2],inactive
same,outcome,[3],inactive
same,outcome,[4],inactive
same,outcome,[5],inactive
same,outcome,[6],inactive
same,AC50,[7],75.6 µM (active)
same,outcome,[8],inactive
same,outcome,[9],inactive
same,AC50,[10],0.00316 µM (active)
same,outcome,[11],inactive
same,outcome,[12],inactive
same,outcome,[13],inactive
same,outcome,[14],inactive
same,outcome,[15],inactive
same,outcome,[16],inactive
same,outcome,[17],inactive

# Reference: PubChem BioAssay (EPA / NIEHS)
